This is part of a sample that, as a whole, favours compounds with a hit. Of some 83,000 tested, about 20% had one in any assay.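 How to read the values: 0–100, growth inhibition (40 = 60% inhibited); 0, no net growth; -100 to 0, cell death (-40 = 40% of starting cells died; -100 = all dead).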 Values without a mark were called inactive. Active and inactive are the calls of the source. The calls were made as follows: active = growth percent below 10; inactive = the rest.

Test systems include SR leukemia; RPMI-8226 leukemia; OVCAR-8 ovarian; OVCAR-5 ovarian; OVCAR-4 ovarian; SK-OV-3 ovarian; IGROV1 ovarian; OVCAR-3 ovarian; NCI/ADR-RES ovarian; HS 578T breast.
Holding throughout (assay): NCI-60 one-dose screen, 48 h (100 = growth as untreated, 0 = no growth, -100 = all killed)
Common to all, as to conditions: 10 µM unless noted

For the compound `O=C(Nc1nc2c(C(F)(F)F)cccc2s1)c1cc(Cl)ccc1O`, the growth with SR leukemia is 7.18% (active); in the experiment on RPMI-8226 leukemia, -22.7% (active); in the experiment on OVCAR-8 ovarian, 6.2% (active); with OVCAR-5 ovarian, 29.3%; in the experiment with OVCAR-4 ovarian, 21.8%; in the experiment on SK-OV-3 ovarian, -8.89% (active). Further, the growth in the experiment on IGROV1 ovarian was 24.2%; in the experiment with OVCAR-3 ovarian, 10.1%; with NCI/ADR-RES ovarian, 1.26% (active).

Consider `COC(=O)[C@H](Cc1cn(C)cn1)NC(=O)[C@H](Cc1ccccc1)NC(=O)Nc1cc(C(F)(F)F)cc(C(F)(F)F)c1`, for which the growth with SR leukemia was -39% [100 µM] (active); in the experiment with RPMI-8226 leukemia, -58.8% [100 µM] (active); in the experiment on OVCAR-8 ovarian it was -87.9% [100 µM] (active); in the experiment on OVCAR-5 ovarian, -94% [100 µM] (active); with OVCAR-4 ovarian, -87.1% [100 µM] (active); in the experiment with SK-OV-3 ovarian, -100% [100 µM] (active). In addition, the growth was -56.3% [100 µM] (active) in the experiment on IGROV1 ovarian, -99.1% [100 µM] (active) in the experiment with OVCAR-3 ovarian and 4.87% [100 µM] (active) in the experiment with NCI/ADR-RES ovarian.

Regarding `O=C(N/N=C/c1cccc(O)c1)c1ccc(C(F)(F)F)nc1Nc1cccc(C(F)(F)F)c1`, the growth with SR leukemia was -38.7% (active); in the experiment with RPMI-8226 leukemia, -37.2% (active); in the experiment on OVCAR-8 ovarian, 18.1%; in the experiment with OVCAR-5 ovarian, 34.3%; with OVCAR-4 ovarian, 10.5%; in the experiment on SK-OV-3 ovarian it was 24.6%. The results for the growth with IGROV1 ovarian, in the experiment on OVCAR-3 ovarian and in the experiment with NCI/ADR-RES ovarian were 15%, -12.2% (active) and 13.6%, respectively.

As for `CCOc1cc(CCNS(=O)(=O)c2ccc(C)cc2)c(C(C)=O)cc1OCC`, the growth was 42.6% [100 µM] in the experiment on SR leukemia; 40% [100 µM] with RPMI-8226 leukemia; 76% [100 µM] in the experiment with OVCAR-8 ovarian; 101% [100 µM] in the experiment with OVCAR-5 ovarian; 84.6% [100 µM] in the experiment on OVCAR-4 ovarian; 96.7% [100 µM] in the experiment on SK-OV-3 ovarian. Moreover, the growth with IGROV1 ovarian was 93.9% [100 µM]; in the experiment on OVCAR-3 ovarian, 71.8% [100 µM]; in the experiment with NCI/ADR-RES ovarian, 66.3% [100 µM].

`CC(=O)N1N=C(c2ccc3c(c2)OCO3)CC1c1c(C)nn(-c2ccccc2)c1N(C)Cc1ccccc1` (configuration not stated): the growth with SR leukemia is 67%; in the experiment with RPMI-8226 leukemia, 58.8%; in the experiment with OVCAR-8 ovarian, 76.7%; in the experiment with OVCAR-5 ovarian it was 97.1%; in the experiment on OVCAR-4 ovarian, 66.3%; in the experiment with SK-OV-3 ovarian, 84.2%. Also, the growth in the experiment on IGROV1 ovarian is 51.5%; in the experiment on OVCAR-3 ovarian, 79.4%; with NCI/ADR-RES ovarian, 63%.

Consider `COc1cc(C2CC(C3C(=O)N(C)C(=O)N(C)C3=O)=NN2c2cc(Cl)cc(Cl)c2)cc(OC)c1OC` (configuration not stated), for which the growth is 94.5% with SR leukemia; 85.7% in the experiment with RPMI-8226 leukemia; 96.7% in the experiment on OVCAR-8 ovarian; 108% with OVCAR-5 ovarian; 96% in the experiment with OVCAR-4 ovarian; 95.6% in the experiment on SK-OV-3 ovarian. In addition, the growth in the experiment on IGROV1 ovarian was 102%; with OVCAR-3 ovarian, 97.2%; in the experiment with NCI/ADR-RES ovarian, 87.2%.

For the compound `CCCCCCCCN(CCO)CCCCCCCC`, the growth is 96.7% in the experiment on SR leukemia; 121% in the experiment on RPMI-8226 leukemia; 101% in the experiment on OVCAR-8 ovarian; 96.9% in the experiment on OVCAR-5 ovarian; 93.8% in the experiment with OVCAR-4 ovarian; 103% in the experiment with SK-OV-3 ovarian. Besides, the growth with IGROV1 ovarian was 105%; in the experiment on OVCAR-3 ovarian, 109%; in the experiment with HS 578T breast, 117%; in the experiment with NCI/ADR-RES ovarian, 105%.

On to `c1ccc(-c2n(Cc3ccc4ccccc4c3)cc[n+]2Cc2ccc3ccccc3c2)cc1`, for which the growth was -42.2% (active) with SR leukemia; -37% (active) in the experiment on RPMI-8226 leukemia; -72.4% (active) in the experiment on OVCAR-8 ovarian; -35.9% (active) in the experiment on OVCAR-5 ovarian; -28.1% (active) in the experiment on OVCAR-4 ovarian; -6.1% (active) in the experiment with SK-OV-3 ovarian. Also, the growth was -67.8% (active) in the experiment with IGROV1 ovarian, -89.8% (active) with OVCAR-3 ovarian and 82.2% in the experiment with NCI/ADR-RES ovarian.

As for `COc1ccc2c(c1)C(=Nc1cc(OC)c(OC)c(OC)c1)C(=O)N2`, the growth was 75.4% in the experiment on SR leukemia; 65.9% with RPMI-8226 leukemia; 105% in the experiment on OVCAR-8 ovarian; 99.5% in the experiment with OVCAR-5 ovarian; 111% in the experiment on OVCAR-4 ovarian; 97.4% with SK-OV-3 ovarian. Besides, the growth in the experiment with IGROV1 ovarian is 94.1%; with OVCAR-3 ovarian, 72.4%; in the experiment with NCI/ADR-RES ovarian, 103%.

Take `NS(=O)(=O)c1ccc(-n2nc(-c3ccc(Br)cc3)ccc2=O)cc1`: the growth with SR leukemia is 21.1% [100 µM]; with RPMI-8226 leukemia, 85.7% [100 µM]; in the experiment on OVCAR-8 ovarian, 88.2% [100 µM]; with OVCAR-5 ovarian it was 94.7% [100 µM]; with OVCAR-4 ovarian, 89.4% [100 µM]; in the experiment with SK-OV-3 ovarian, 25% [100 µM]. Moreover, the values for the growth with IGROV1 ovarian, with OVCAR-3 ovarian and in the experiment with NCI/ADR-RES ovarian were 50.2% [100 µM], 70.9% [100 µM] and 57% [100 µM], respectively.

Consider `O=C(/C=C/c1ccc(C(F)(F)F)cc1)c1ccc(Nc2nc(NCCO)nc(NCCO)n2)cc1`, for which the growth is -2.01% (active) in the experiment on SR leukemia; 1.43% (active) in the experiment on RPMI-8226 leukemia; 21.7% in the experiment with OVCAR-8 ovarian; 64.3% with OVCAR-5 ovarian; 62.3% in the experiment on OVCAR-4 ovarian; 70.7% with SK-OV-3 ovarian. The growth in the experiment with IGROV1 ovarian is 72.5%; with OVCAR-3 ovarian it was 25.8%; in the experiment on NCI/ADR-RES ovarian, 90.1%.

As for `COc1ccc(C2=NN(C(C)=O)C(c3cccc(Nc4ccnc5cc(Cl)ccc45)c3)C2)cc1` (configuration not stated), the growth in the experiment with SR leukemia is -8.23% (active); with RPMI-8226 leukemia, 41%; in the experiment with OVCAR-8 ovarian it was 50%; in the experiment on OVCAR-5 ovarian, 87.2%; with OVCAR-4 ovarian it was 42%; in the experiment with SK-OV-3 ovarian, 52.9%. In addition, the figures for the growth with IGROV1 ovarian, in the experiment with OVCAR-3 ovarian and with NCI/ADR-RES ovarian were 65.7%, 59.3% and 43.6%, respectively.

As to `CC(=O)Nc1cc(C(c2ccccc2)c2ccccc2)cc(C(c2ccccc2)c2ccccc2)c1C`, the growth was 14.3% in the experiment on SR leukemia; 11.2% with RPMI-8226 leukemia; 73.8% in the experiment on OVCAR-8 ovarian; 75.4% in the experiment with OVCAR-5 ovarian; 43.8% with OVCAR-4 ovarian; 77% in the experiment on SK-OV-3 ovarian. The growth in the experiment with IGROV1 ovarian is 58%; in the experiment on OVCAR-3 ovarian it was 49.8%; with NCI/ADR-RES ovarian, 51.8%.

As to `O=c1[nH]c(N2CCC(Cc3ccccc3)CC2)nc2sc3c(c12)CCCC3`, the growth was 109% in the experiment on SR leukemia; 107% in the experiment on RPMI-8226 leukemia; 96.3% with OVCAR-8 ovarian; 107% in the experiment with OVCAR-5 ovarian; 110% with OVCAR-4 ovarian; 101% in the experiment on SK-OV-3 ovarian. Moreover, the growth in the experiment with IGROV1 ovarian is 106%; in the experiment with OVCAR-3 ovarian, 106%; in the experiment with NCI/ADR-RES ovarian, 96.6%.
